# Abeta yeast res: compounds reversing amyloid beta toxicity in yeast | Potency, µM (highest dose often 46.1 µM), most hits filed as activators | actives 0.063% (n = 410,000) | yeast expressing A-beta42, growth rescue, OD600, 48 h; response scale: 0% DMSO, 100% iron-clioquinol control | AID 1347071; further: nearly all actives have a fitted effect of over 55% in size
#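 Growth rescue measured by 600 nm absorbance after 48 h yeast culture at 30 C with compound. Values normalized between DMSO and an equimolar ferric chloride plus clioquinol control.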
# Mito fusion act: mitochondrial division inhibition or fusion activation; S. cerevisiae fusion-defective mutant growth rescue, CellTiterGlo 48 h; Potency, µM (doses to about 46.1 µM), for the others: at the highest dose growth rescue (activation), most hits filed as activators; actives 0.23% (n = 320,000); further: % of control where 0% means no effect; nearly all actives have a fitted effect of over 45% in size
#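 Yeast fusion mutant, YPEG (non-fermentable carbon), compound, 48 h at 37C non-permissive; CellTiterGlo added, 10 min RT, luminescence read. Rescued growth = division inhibition.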
# FUS suppressor: FUS proteinopathy suppression in yeast. S. cerevisiae FUS-expressing, growth rescue, OD600, 24 h. actives 0.24% (n = 390,000). Potency, µM (top dose mostly 76.6 µM), hits mostly activators;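 further: plate controls were DMSO vehicle for no effect and reference control for full effect; nearly all actives have a fitted effect of over 55% in size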
#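 Quantitative HTS measuring growth restoration of FUS-toxic yeast. Galactose-induced cells (OD 0.005) were exposed 24hr at 30C to compounds at several concentrations, then absorbance at 600 nm was recorded.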
# aSyn rescue: alpha-synuclein toxicity inhibition in yeast; actives 0.14% (n = 370,000); Potency, µM (titrated, usually from 46.1 µM), for the others: at the top dose growth rescue (activation), most hits filed as activators; Yeast expressing alpha-synuclein, growth rescue, BacTiter-Glo, 24 h; AID 652106; further: % of control where 0% means no effect; nearly all actives have a fitted effect of over 65% in size
#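 Screening used galactose-induced yeast with toxic alpha-synuclein levels, exposed to compound for 24 hr at 30 deg C. Cell growth, read with BacTiter-Glo luminescence, gave the measured signal.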
# TDP-43 yeast inh: TDP-43 toxicity inhibition in yeast | Potency, µM (series often up to 46.1 µM), for the others: top-dose growth rescue (activation), most hits filed as activators | actives 1.8% (n = 410,000) | TDP-43 expressing yeast growth rescue, BacTiter-Glo, 24 h; further: % of control where 0% means no effect; nearly all actives have a fitted effect of over 50% in size
#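 In this qHTS, compounds that restore growth of yeast expressing TDP-43 appear as activators. Cells (OD600=0.02, galactose medium, raffinose-pregrown) are incubated with compound 24 hr at 30 deg C and growth is quantified by BacTiter-Glo.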
# An asterisk follows results filed as active; i = inactive; ? = inconclusive; . = no result shown; [ ] = remark or other dose. Sampled rows, rich in hits. Any-hit rate of the full collection: about 2.2%. The call rests on the fitted dose curve; in most records, active means well fitted curve in the direction sought with a large enough effect; inconclusive means small, poorly fitted or top-dose-only effect, or another doubt; inactive means no such curve, though single readings can be large; an effect the other way counts as inactive or inconclusive. Potency means the concentration at half of the fitted maximal effect.
SMILES,Abeta yeast res,Mito fusion act,FUS suppressor,aSyn rescue,TDP-43 yeast inh
CN=c1scc(-c2cccs2)n1/N=C/c1ccccc1O,i,18%,.,-15%,3%
COc1ccccc1C1CC(c2c(-c3ccccc3)c3cc(Cl)ccc3[nH]c2=O)=NN1S(C)(=O)=O (configuration not stated),i,6%,?,-1%,-2%
CSc1nc(-c2ccccc2F)c(C#N)c(=O)n1C,i,9%,i,-1%,20µM*
COc1ccc(Cn2c(=O)c3oc4ccccc4c3n(Cc3cccc(C(F)(F)F)c3)c2=O)cc1,i,.,i,.,8%
CCSc1nnc(-c2ccncc2)o1,i,-2%,i,-1%,-2%
COc1ccc(-n2cc(C(=O)NCCc3ccc(C)cc3)c3ccccc3c2=O)cc1,i,.,i,.,18µM*
CC(=O)c1ccc(OC(=O)Cc2cccc3ccccc23)cc1,?,2%,i,-1%,?
Fc1ccc(Nc2ncnc3onc(-c4cccc(Cl)c4)c23)c(F)c1,i,.,i,.,17%
COc1ccc(NC(=O)C2Cc3c(-c4ccc(Cl)cc4)ccnc3O2)cc1OC (configuration not stated),i,.,i,6%,35µM*
O=C(COc1ccc(Cl)cc1)OCc1cc(=O)n2nc(C3CCCCC3)sc2n1,i,.,i,.,-7%
COc1ccccc1CCNC(=O)Cc1c(C)c2c(cc(C)c3c(C)coc32)oc1=O,i,.,i,.,-4%
Fc1c(F)c(F)c(N/N=C/c2c[nH]c3ccccc23)c(F)c1F,i,-2%,i,-37%,?
OCc1cn(-c2ccccc2)nc1-c1cc2ccccc2o1,i,9%,i,7%,16µM*
C=Cc1ccc(CC2(C)C(=O)Nc3ccc(Cl)cc32)cc1 (configuration not stated),?,.,i,?,0%
CC(C)c1ccc(/C=C2\C=Cc3ccccc32)cc1,.,.,.,-1%,.
CCOC(=O)/C(C#N)=C\c1cn(C)c2ccccc12,i,22%,i,-4%,28%
CS(=O)(=O)Nc1ccccc1Oc1ccccc1,i,-3%,i,2%,12%
Cn1ccc2c(-c3ccc4c(c3)OCCO4)cc3c(c21)C1CCC3O1 (configuration not stated),i,.,?,-13%,22µM*
Cn1c(COc2ccc(Cl)cc2)nnc1SCc1ncc(-c2ccccc2)o1,i,3%,?,?,22µM*
COc1cc(OC)cc(C(=O)Nc2ccccc2-c2nnn(CC(=O)Nc3cc(C)on3)n2)c1,i,-4%,i,-7%,4%
CCc1ccc(N(CC)C(=O)c2cc3c(=O)oc4ccc(C)cc4c3s2)cc1,i,.,i,.,3%
CC1(C)Cc2c(C#N)c(N3CCOCC3)nc(-c3ccccc3)c2CO1,i,9%,i,-3%,20%
CCc1ccc(NC(=O)Cn2c(=O)n(-c3cc(OC)c(OC)c(OC)c3)c(=O)c3ccccc32)cc1,i,.,i,.,-11%
COc1ccc(CNC(=O)C2(C)Cc3c(-c4ccc(C(N)=O)cc4)ccnc3O2)cc1OC (configuration not stated),i,.,i,2%,8%
COC(=O)C1=C(C)NC(C)=C(C(=O)OC)C1c1ccc(-c2cccc([N+](=O)[O-])c2)o1,i,1%,i,0%,16%
SMILES,Abeta yeast res,Mito fusion act,FUS suppressor,aSyn rescue,TDP-43 yeast inh
COc1cc(OC)cc(C(=O)NNc2nc3cc4c(cc3s2)OCO4)c1,i,-5%,i,7%,10µM*
O=C(COc1ccccc1)N(Cc1cccnc1)c1nc2ccc(Cl)cc2s1,i,.,i,.,16µM*
CCOC(=O)c1ccc(Oc2nc(OC)cc(OC)n2)cc1,i,2%,i,-9%,22%
C=CCn1c(=O)[nH]c(=O)c2c(N)c(C(=O)c3ccc(OC)cc3)sc21,i,.,i,-3%,-48%
Cc1ccc(S(=O)(=O)c2cc3c(=O)n4ccccc4nc3n(Cc3ccco3)c2=N)cc1,i,8%,14µM*,-3%,-18%
O=C(NC1CCCC1)C(c1ccncc1)N(CCCN1CCOCC1)C(=O)c1ccc(-c2ccccc2)[nH]1 (configuration not stated),i,1%,i,1%,-7%
O=C(COC(=O)c1cc(-c2ccc(F)cc2)nc2ccccc12)NCC1CCCO1 (configuration not stated),i,-3%,i,5%,14µM*
COc1ccc(N2CCN(C(=O)COc3cccc4ccccc34)CC2)cc1,i,6%,.,15%,13µM*
CC(C)(C)NC(=O)C(c1cc2ccccc2o1)n1c(=O)c(-c2cc3ccccc3[nH]2)nc2ccccc21 (configuration not stated),?,.,?,8.9µM*,12%
CCOc1ccc2nc(N(Cc3cccnc3)C(=O)c3ccco3)sc2c1,i,.,i,.,20µM*
CCC(C(=O)OCC(=O)Nc1ccc(SC(F)F)cc1)c1ccccc1 (configuration not stated),?,1%,i,0%,10µM*
COC(=O)c1ccn(CSc2cc(Cl)ccc2Cl)n1,i,15%,i,-6%,13µM*
O=C(C[C@H]1CC[C@@H]2[C@H](COC[C@H](O)CN2Cc2cccc(C(F)(F)F)c2)O1)NCCc1ccccc1,i,.,i,16%,16%
CC[C@@]1(c2ccccc2OC)ON(c2ccccc2C(F)(F)F)C1=O,i,-32%,i,7%,18µM*
CCSC1=NC2(CCN(C(=O)NC3CCCCC3)CC2)N=C1c1ccc(C)c(C)c1,i,.,i,.,-7%
COc1ccccc1C(O)P(=O)(OCC(C)C)c1ccc(N(C)C)cc1 (configuration not stated),i,-3%,i,-4%,-3%
Cc1ccc2c(c1)C(c1ccc(F)cc1)N(C(=O)C(C)C)CC(=O)N2 (configuration not stated),i,.,i,.,-8%
CCCNC(=O)c1nnsc1S(=O)(=O)c1ccc(Cl)cc1,i,-5%,i,-68%,1.6µM*
COC(=O)c1ccc(NC(=S)N2CCN(CCO)CC2)cc1,i,-2%,i,-3%,-2%
CCOC(=O)c1ccc(-n2c(CCC(=O)O)ccc2-c2ccc(F)cc2)cc1,i,6%,i,9%,13µM*
O=C(CCCn1c(=O)c2cccn2c2ccccc21)NCCc1ccc(Cl)cc1,?,.,i,.,25µM*
COc1cccc(CO[C@H]2C=C[C@@H](c3ccccc3)O[C@@H]2COC(C)=O)c1,.,.,i,.,.
Cc1cccc(C)c1OCC(=O)Nc1cccc(NC(=O)c2ccco2)c1,i,?,i,4%,25µM*
COCCC(C(=O)Oc1c(C(C)(C)C)cc(C)cc1C(C)(C)C)c1ccccc1 (configuration not stated),i,0%,i,0%,7%
CCc1ccc(-c2ccc3nnc(SCC(=O)Nc4cccc(C(C)=O)c4)n3n2)cc1,i,.,i,.,0%

# High-throughput results (PubChem BioAssay)
